# Legend:
# Assay in all cases: yeast three-hybrid, YBZ-1, SC-Leu-His + 0.5 mM 3-AT, 4 days
# Settings in all cases: tags: N-Gal4 AD-HA kept; label: inside an RPR1-promoter hybrid RNA with tandem MS2 sites; ssRNA
# PUM1 PUF domain R2-LPC = PUM1 PUF domain R2-LPC (Homo sapiens, UniProt Q14671 828-1176, N899L;Y900P;Q903C)
# Summary of the method: (§1)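 Sequencing with Illumina followed PCR amplification of the repeat regions from transformants grown four days on SC-Leu (input) or SC-Leu-His + 0.5 mM 3-AT (selection). The transformants were strain YBZ-1 with a LexA–MS2 coat fusion and a HIS3 reporter, carrying Pumilio-1 PUF domain libraries and matching RNA elements. The interaction score is the log change in variant frequency from input to selection, computed in log2 with a pseudocount of 1 for absent variants.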
# PUM1 PUF domain R2-KVA = PUM1 PUF domain R2-KVA (Homo sapiens, UniProt Q14671 828-1176, N899K;Y900V;Q903A)
# Summary of the method: as §1
# PUM1 PUF domain R3-DWV = PUM1 PUF domain R3-DWV (Homo sapiens, UniProt Q14671 828-1176, C935D;R936W;Q939V)
# Summary of the method: as §1
# PUM1 PUF domain R3-GCK = PUM1 PUF domain R3-GCK (Homo sapiens, UniProt Q14671 828-1176, C935G;R936C;Q939K)
# Summary of the method: as §1
# PUM1 PUF domain R3-YYR = PUM1 PUF domain R3-YYR (Homo sapiens, UniProt Q14671 828-1176, C935Y;R936Y;Q939R)
# Summary of the method: as §1
# PUM1 PUF domain R2-NYP = PUM1 PUF domain R2-NYP (Homo sapiens, UniProt Q14671 828-1176, Q903P)
# Summary of the method: as §1
# PUM1 PUF domain R1-NFS = PUM1 PUF domain R1-NFS (Homo sapiens, UniProt Q14671 828-1176, S863N;R864F;Q867S)
# Summary of the method: as §1
# PUM1 PUF domain R8-MYF = PUM1 PUF domain R8-MYF (Homo sapiens, UniProt Q14671 828-1176, N1122M;Q1126F)
# Summary of the method: as §1
# PUM1 PUF domain R5-SQA = PUM1 PUF domain R5-SQA (Homo sapiens, UniProt Q14671 828-1176, C1007S;R1008Q;Q1011A)
# Summary of the method: as §1
# PUM1 PUF domain R7-LMF = PUM1 PUF domain R7-LMF (Homo sapiens, UniProt Q14671 828-1176, S1079L;N1080M;E1083F)
# Summary of the method: as §1
# Chain of PUM1 PUF domain R3-GCK (Q14671 828-1176 C935G/R936C/Q939K): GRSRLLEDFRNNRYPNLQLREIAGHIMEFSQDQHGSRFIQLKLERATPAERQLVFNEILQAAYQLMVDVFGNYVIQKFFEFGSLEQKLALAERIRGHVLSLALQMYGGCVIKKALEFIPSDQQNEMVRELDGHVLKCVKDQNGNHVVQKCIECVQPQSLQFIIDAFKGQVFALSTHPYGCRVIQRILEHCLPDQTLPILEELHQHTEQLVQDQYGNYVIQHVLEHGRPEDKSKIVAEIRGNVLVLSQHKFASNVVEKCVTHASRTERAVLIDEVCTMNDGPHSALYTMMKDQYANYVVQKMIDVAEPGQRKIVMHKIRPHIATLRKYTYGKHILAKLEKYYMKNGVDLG
# Chain of PUM1 PUF domain R3-YYR (Q14671 828-1176 C935Y/R936Y/Q939R): as the sequence (Q14671 828-1176 C935G/R936C/Q939K) above, with G108Y, C109Y, K112R counted along it
# Chain of PUM1 PUF domain R3-DWV (Q14671 828-1176 C935D/R936W/Q939V): as the sequence (Q14671 828-1176 C935G/R936C/Q939K) above, with G108D, C109W, K112V counted along it
# Chain of PUM1 PUF domain R2-KVA (Q14671 828-1176 N899K/Y900V/Q903A): as the sequence (Q14671 828-1176 C935G/R936C/Q939K) above, with N72K, Y73V, Q76A, G108C, C109R, K112Q counted along it
# Chain of PUM1 PUF domain R2-LPC (Q14671 828-1176 N899L/Y900P/Q903C): as the sequence (Q14671 828-1176 C935G/R936C/Q939K) above, with N72L, Y73P, Q76C, G108C, C109R, K112Q counted along it
# Chain of PUM1 PUF domain R2-NYP (Q14671 828-1176 Q903P): as the sequence (Q14671 828-1176 C935G/R936C/Q939K) above, with Q76P, G108C, C109R, K112Q counted along it
# Chain of PUM1 PUF domain R8-MYF (Q14671 828-1176 N1122M/Q1126F): as the sequence (Q14671 828-1176 C935G/R936C/Q939K) above, with G108C, C109R, K112Q, N295M, Q299F counted along it
# Chain of PUM1 PUF domain R5-SQA (Q14671 828-1176 C1007S/R1008Q/Q1011A): as the sequence (Q14671 828-1176 C935G/R936C/Q939K) above, with G108C, C109R, K112Q, C180S, R181Q, Q184A counted along it
# Chain of PUM1 PUF domain R1-NFS (Q14671 828-1176 S863N/R864F/Q867S): as the sequence (Q14671 828-1176 C935G/R936C/Q939K) above, with S36N, R37F, Q40S, G108C, C109R, K112Q counted along it
# Chain of PUM1 PUF domain R7-LMF (Q14671 828-1176 S1079L/N1080M/E1083F): as the sequence (Q14671 828-1176 C935G/R936C/Q939K) above, with G108C, C109R, K112Q, S252L, N253M, E256F counted along it
sequence,measurement,setting,value
GGCUAGAACUAGUGGAUCCCCCGGCGCCCGGCGGCUCGAGCCCGGGUAAGUGUAAAGAGUCUGCAUGCCGCCGGGCGCCAUGCCUGCAGGUCGACUCUAGAAAACAUG,binding signal,PUM1 PUF domain R2-LPC,3.13 log2 enrichment (interaction score)
same,binding signal,PUM1 PUF domain R2-KVA,3.4 log2 enrichment (interaction score)
GGCUAGAACUAGUGGAUCCCCCGGCGCCCGGCGGCUCGAGCCCGGGUAAGUGUAAGUAGUCUGCAUGCCGCCGGGCGCCAUGCCUGCAGGUCGACUCUAGAAAACAUG,binding signal,PUM1 PUF domain R3-DWV,3.22 log2 enrichment (interaction score)
same,binding signal,PUM1 PUF domain R3-GCK,2.22 log2 enrichment (interaction score)
GGCUAGAACUAGUGGAUCCCCCGGCGCCCGGCGGCUCGAGCCCGGGUAAGUGUAAAUAGUCUGCAUGCCGCCGGGCGCCAUGCCUGCAGGUCGACUCUAGAAAACAUG,binding signal,PUM1 PUF domain R3-DWV,2.15 log2 enrichment (interaction score)
same,binding signal,PUM1 PUF domain R3-YYR,3.94 log2 enrichment (interaction score)
same,binding signal,PUM1 PUF domain R2-NYP,4.08 log2 enrichment (interaction score)
GGCUAGAACUAGUGGAUCCCCCGGCGCCCGGCGGCUCGAGCCCGGGUAAGUGUAACUAGUCUGCAUGCCGCCGGGCGCCAUGCCUGCAGGUCGACUCUAGAAAACAUG,binding signal,PUM1 PUF domain R3-YYR,2.31 log2 enrichment (interaction score)
GGCUAGAACUAGUGGAUCCCCCGGCGCCCGGCGGCUCGAGCCCGGGUAAGUGUAAAUUGUCUGCAUGCCGCCGGGCGCCAUGCCUGCAGGUCGACUCUAGAAAACAUG,binding signal,PUM1 PUF domain R1-NFS,7.9 log2 enrichment (interaction score)
GGCUAGAACUAGUGGAUCCCCCGGCGCCCGGCGGCUCGAGCCCGGGUAAGCGUAAAUAGUCUGCAUGCCGCCGGGCGCCAUGCCUGCAGGUCGACUCUAGAAAACAUG,binding signal,PUM1 PUF domain R8-MYF,2.53 log2 enrichment (interaction score)
GGCUAGAACUAGUGGAUCCCCCGGCGCCCGGCGGCUCGAGCCCGGGUAAGUGUAAUUAGUCUGCAUGCCGCCGGGCGCCAUGCCUGCAGGUCGACUCUAGAAAACAUG,binding signal,PUM1 PUF domain R3-GCK,2.81 log2 enrichment (interaction score)
GGCUAGAACUAGUGGAUCCCCCGGCGCCCGGCGGCUCGAGCCCGGGUAAGUGUGAAUAGUCUGCAUGCCGCCGGGCGCCAUGCCUGCAGGUCGACUCUAGAAAACAUG,binding signal,PUM1 PUF domain R5-SQA,3.09 log2 enrichment (interaction score)
GGCUAGAACUAGUGGAUCCCCCGGCGCCCGGCGGCUCGAGCCCGGGUAAGUUUAAAUAGUCUGCAUGCCGCCGGGCGCCAUGCCUGCAGGUCGACUCUAGAAAACAUG,binding signal,PUM1 PUF domain R7-LMF,3.84 log2 enrichment (interaction score)

# — PMC8384837, “Expanding the binding specificity for RNA recognition by a PUF domain”
